The test system of the experiment is VDR:RXRa (NR concentration 270 nM, RXRa partner concentration 90 nM). The experiment can be described thus: PBM binding z-score (relative to random genomic background probes); higher = stronger binding; sequences stand for … in GC…GCGATTGACAGCGTAGAATGAAGG
How it is done:
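Protein-binding microarray (Agilent 4x180K custom design, double-stranded 60-nt probes: 5' GC cap, 34-nt variable region, 24-nt constant primer region; full probe sequence given). Purified or IVT nuclear receptor:RXRα heterodimers (3:1 NR:RXRα, mostly 270:90 nM) or homodimers were incubated for 1 h in PBS with 2% milk and no ligand, then detected with Alexa488 antibodies. Fluorescence from o1-orientation probes (~5 replicates averaged) was converted to z-scores against 500 random hg19 background probes. Variable regions are seed direct-repeat (DR0–DR5) sites, all their single-nucleotide variants and half-site ablations.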
Regarding CCGAGTTGGTCAGGAGGTCACACACCGGATATGA, the PBM binding z-score is 4.19.
The figure for GGAACGAGGGCCAAGTTGATAGCATCTGTCGACG is -0.379.
On to CCTACTGGGCCATCAGGTCATCGATATCAACGTT, for which the PBM binding z-score is 1.77.
On to AATAGCAGGCCAAGTTTGGGTCACTCAAACAAAG, for which the PBM binding z-score was determined as 0.703.
In turn, TCCAGTAGGTTAGTCGGGGCATTCAGCCAACATA registered a PBM binding z-score of 2.47.
ACTAGCAGGCCAAGTTTGGGGCACTCAAACAAAG displayed a PBM binding z-score of -0.558.
Turning to CCGAGTAGGTTATGGGGCGTTCAGGCAACGGTGA, the PBM binding z-score came to 0.0035.
In turn, CCGAATGGGGCAAAGGTTACCATACTCAGTACGA returned a PBM binding z-score of 1.77.
Sequence TCTAGCAGCCCAGAGGGTCACTCAAGAGGTACGG came in with a PBM binding z-score of 1.1.
The figure for ACAGGCAGGTGATGAAGGTAACTCAGGCTATCAT is -0.0607; for ATCTCTAGGTAAAAAGTTCAGTGAAAGAGAGGAC it is 1.39.
The sequence AACTCTAGGTAAAGATAGTTCAGTGAATGCAAAT showed a PBM binding z-score of 0.688.
Take CAAACTAGGTCAAGGACAAAGTCGGTTTGTGCCA: the PBM binding z-score is 1.79.
With TCTGGTAGATCAACAGGAGGTTAAGAAAGATCGA, the PBM binding z-score worked out at 0.61.
Regarding ATCTCTAGGTAACCTAGTTCAGTGAATGCCGAAC, the PBM binding z-score was 1.96.
In turn, CCTAGTTGGTCAAAGTCACACACGCTATAGGTAC yielded a PBM binding z-score of 0.996.
The result for TCTTGTAGAGCAACAGGAGGTTAAGAAAGATCGA reads 0.0425.
For the sequence TAGCCTTGGTCATTGGGCCAGTATAGTACGCATC, the PBM binding z-score is -0.419.
The figure for ACTCGGAGGCCAAAGGTCAGAGCTACGCCAGTGA is 3.11; for CGTCAAAGTTCGAGGTAACGTAACAGAAAGCAGC it is 1.32.
TCTTGTGGATCAAGCAGGTTAAGAAAGCCTGAGT gave a PBM binding z-score of 0.403.
Regarding TCGAGTACGTTAGGGGCATTCAGAATGGCGTCGA, the PBM binding z-score is 2.6.
As to TGATATAGGTAATACAGGTGAAAGTCGGCATCTA, the PBM binding z-score is 0.523.
CGTCCAAGGTCAAAGGTTAGTGAAGAGATGACGG registered a PBM binding z-score of 5.39.
Turning to CGTCCAAGGTCTGCAGGTCAGTGAAAGCGACGTG, the PBM binding z-score was -0.117.
Sequence AGAATGAGGTTAAAATCAGGGAAACAGAATACAT came in with a PBM binding z-score of 1.33.
Sequence TCTGTTAGTTGAAGGGCAACCGACGAGTCCGTTT yielded a PBM binding z-score of 0.902.
AATACAGGCTCACTAGGCCAGAGTAGGTACGAAT showed a PBM binding z-score of -0.46.
The result for CCTTACGTGTCAAGGTTATAGCACGGGTGGTACG reads 0.738; that for CCTTACGGGTCACTCCGGGTTATAGCATCGGAGT, 4.18; that for AGAATGAGGTTACCAAAGATCTGGGAAACGCTTG, 0.954.
The figure for GATACAGGGTCAGCTAGAGGCCAGAGTTTGGAAA is 3.36; for CTACCAAGGTGAACAATGTCGTTGATTACTATTC it is 1.37; for ACTCGGAGAACAAAGGTCAGAGCTACGCCAGTGA it is 2.77.
GCTTATGGGTCAAAGGTTATAGCATGAATAGAAT showed a PBM binding z-score of 4.82.
CAAACTAGCTCACGAAAGGTCAAAGTCGAATGAC came in with a PBM binding z-score of 4.32.
The figure for TCTCGGAGGACACTAAGGTCAGAGCTTTCCAGAG is 3.31; for TCATATAGGTACAGGTGAAAGTCGAACGATATGA it is 0.846; for CCTTACGGGTCACTCCAGATTATAGCATCGGAGT it is 2.72.
TCATATAGGTACTACAGGTGAAAGTCGGCATCTA gave a PBM binding z-score of 0.876.

(Values after the supplement of paper PMC6555819.)
